# Screening results as filed in PubChem BioAssay.
# Shown are actives, neighbours in structure and some others; about 10% of the full set was active somewhere.
# L3MBTL1 block – qHTS Assay for the Inhibitors of L3MBTL1. actives 0.66% (n = 230,000). Lethal(3)malignant brain tumor-like protein 1 (Homo sapiens), Q9Y468. Potency, µM (series often up to 57.1 µM), for inactives: at the top dose activity, negative = inhibition, most hits filed as inhibitors. AlphaScreen L3MBTL1–H3K9me1 peptide binding. AID 485360, 2010; note: % is set by controls: 0 for no effect and ±100 for the full control effect; nearly all actives have a fitted effect of over 60% in size
#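 AlphaScreen assay: L3MBTL1 (50 nM final) was preincubated 30 min at room temperature with biotinylated H3(1-15)K9me1 peptide (75 nM final), then 30 min with library compounds; streptavidin donor and nickel chelate acceptor beads (10 ug/mL final) added, 30 min dark.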
# G9a block – qHTS Assay for Inhibitors of Histone Lysine Methyltransferase G9a; G9a H3K9 monomethylation, AlphaScreen, 2 h; Potency, µM (series often up to 102 µM), for inactives: at the top dose activity, negative = inhibition, actives largely listed as inhibitors; actives 8.8% (n = 350,000); AID 504332, 2011; note: % is set by controls: 0 for no effect and ±100 for the full control effect; nearly all actives have a fitted effect of over 75% in size
#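 Chemiluminescent proximity detection of H3K9 monomethylation, read after 10 min bead incubation in the dark. Reaction: 20 nM G9a, 500 nM biotin-H3K9 peptide, 20 uM SAM cofactor, 2 h, room temperature, following 15 min enzyme-compound preincubation.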
# HP1b chromo inh – HTS for Inhibitors of HP1-beta Chromodomain Interactions with Methylated Histone Tails | Chromobox protein homolog 1 (Homo sapiens), P83916 | AlphaScreen HP1-beta / biotin-H3K9me3 peptide binding | Potency, µM (top dose mostly 114 µM), inactives show at the top dose activity change, negative = inhibition, hits mostly inhibitors | actives 0.56% (n = 390,000) | AID 540317, 2011; note: nearly all actives have a fitted effect of over 70% in size
#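 Compound inhibition of the preformed complex between 50 nM HP1-beta and 50 nM biotinylated H3K9me3 peptide was read by AlphaScreen. Buffer was PBS pH 7.4 with 0.01% Tween-20. Incubations ran 30 min at room temperature, with 10 ug/mL donor/acceptor beads.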
# GLS inh – qHTS for Inhibitors of Glutaminase (GLS); actives 0.21% (n = 410,000); GLS enzymatic activity, qHTS titration; Potency, µM (titrated, usually from 45.5 µM), without a hit: at the highest dose activity change, negative = inhibition, actives largely listed as inhibitors; AID 624170, 2012; note: % is set by controls: 0 for no effect and ±100 for the full control effect
# Target sequence (O94925 whole entry, looked up): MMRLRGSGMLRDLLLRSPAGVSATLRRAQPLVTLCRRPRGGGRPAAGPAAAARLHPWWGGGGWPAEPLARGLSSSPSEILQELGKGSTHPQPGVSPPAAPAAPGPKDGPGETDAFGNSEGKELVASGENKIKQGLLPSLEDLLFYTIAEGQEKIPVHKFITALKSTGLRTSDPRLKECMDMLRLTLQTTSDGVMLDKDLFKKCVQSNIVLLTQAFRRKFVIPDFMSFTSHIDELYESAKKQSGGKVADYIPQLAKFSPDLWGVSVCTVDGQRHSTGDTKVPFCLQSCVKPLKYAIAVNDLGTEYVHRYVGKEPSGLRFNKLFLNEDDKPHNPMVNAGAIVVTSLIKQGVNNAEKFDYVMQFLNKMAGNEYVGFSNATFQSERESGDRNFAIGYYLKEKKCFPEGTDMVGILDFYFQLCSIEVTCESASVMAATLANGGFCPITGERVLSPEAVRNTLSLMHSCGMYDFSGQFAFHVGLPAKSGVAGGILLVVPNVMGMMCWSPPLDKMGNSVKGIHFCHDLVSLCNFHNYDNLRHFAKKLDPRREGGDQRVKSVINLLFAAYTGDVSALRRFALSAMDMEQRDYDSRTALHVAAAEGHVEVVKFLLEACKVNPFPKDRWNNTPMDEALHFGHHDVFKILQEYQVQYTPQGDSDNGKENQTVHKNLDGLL
#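 Enzyme dispensed in phosphate buffer (45 mM, pH 8.2, 0.02% Tween-20), compounds pinned in, then 1 mM L-glutamine solution and the glutamate oxidase–HRP–Amplex Red mix added; fluorescence read immediately and again after 30 min at room temperature.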
# BAZ2B inh – qHTS Assay for Inhibitors of BAZ2B; Bromodomain adjacent to zinc finger domain protein 2B (Homo sapiens), Q9UIF8; AlphaScreen BAZ2B-H3K14Ac peptide displacement; Potency, µM (doses to about 114 µM), without a hit: at the top dose activity change, negative = inhibition, usual class: inhibitors; actives 4.4% (n = 360,000); note: % is set by controls: 0 for no effect and ±100 for the full control effect; nearly all actives have a fitted effect of over 60% in size
#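 Multi-concentration screen (max 110 uM) measuring displacement of acetylated histone H3 peptide from BAZ2B by AlphaScreen, using 50 nM protein, 50 nM peptide and 10 ug/mL streptavidin donor plus Ni-chelate acceptor beads.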
# JMJD2A Tudor – qHTS Assay for Inhibitors of JMJD2A-Tudor Domain. Lysine-specific demethylase 4A (Homo sapiens), O75164. actives 4.4% (n = 390,000). AlphaScreen JMJD2A-Tudor / H3K4me3 peptide binding. Potency, µM (series often up to 114 µM), for the others: at the highest dose activity change, negative = inhibition, most hits filed as inhibitors; note: % is set by controls: 0 for no effect and ±100 for the full control effect; nearly all actives have a fitted effect of over 50% in size
# * marks the source's active call; other numbers are inactive results; ? = inconclusive; / = no result given; [ ] = remark or other dose. Calls come from the whole dose curve; as a rule, active = well fitted curve in the direction sought with a large enough effect; inconclusive = small, poorly fitted or top-dose-only effect, or another doubt; inactive = no such curve, though single readings can be large; an effect the other way counts as inactive or inconclusive. Potency is the fitted concentration of half-maximal effect.
SMILES,L3MBTL1 block,G9a block,HP1b chromo inh,GLS inh,BAZ2B inh,JMJD2A Tudor
C=CCc1ccccc1OCCSc1nc2ccc([N+](=O)[O-])cc2s1,-12%,20µM*,-10%,1%,-38%,-31%
Nc1nn(-c2ccccc2)c(N)c1N=Nc1ccc2c(c1)OCO2,-24%,?,18µM*,-12%,32µM*,50µM*
CCN1C(C)=C(C)S/C1=C1\SC(=S)N(C2CCCCC2)C1=O,-2%,-11%,-1%,11%,-12%,-29%
CCCc1cc(-n2ccnc2)n2c(nc3ccccc32)c1C#N,-4%,40µM*,37%,-8%,-5%,8%
COc1ccc(OC)c(S(=O)(=O)N2CCC(n3c(C)nc4cccnc43)CC2)c1,/,7%[59 µM],13%,1%,5%,13%
COc1ccc(CC(=O)n2[nH]c(=O)ccc2=O)cc1OC,3%,1.1µM*,8.9µM*,10µM*,-32%,8.9µM*
CCOC(=O)[C@H](CCc1ccccc1)N[C@@H](C)C(=O)N(CC(=O)O)C1Cc2ccccc2C1,/,/,/,4%,/,/
CN(C)CCCN(C(=O)CCc1ccccc1)c1nc2ccc(Br)cc2s1,/,79µM*,-15%,1%,/,-33%
O=C1C(=C(I)I)c2ccccc2-c2ccccc21,/,/,56µM*,6%,/,25µM*
CC(C)(NO)/C(=N\O)c1ccc(Cl)cc1,2%,10µM*,-8%,0%,56µM*,40µM*
CCn1c(SCc2c(F)cccc2Cl)nc(=O)c2c(C(=O)OC)cc(C3CC3)nc21,/,-27%[59 µM],13%[57 µM],-13%,-13%,-32%
Cc1ccsc1CCN1C(=O)N(c2ccc(F)cc2)C(=O)C1CC(=O)Nc1ccccc1 (stereo not given),/,4%[59 µM],29%,0%,-16%,-22%
O=C(c1ccco1)N1CCN(C(=O)c2cccc3c2C(=O)N(C2CCCCC2)C3)CC1,-12%,45µM*,20%,2%,-21%,-4%
CCOC(=O)C1=C(N)Oc2cc(C)n(C)c(=O)c2C1c1ccncc1 (stereo not given),-2%,50µM*,20%,15%,-3%,8%[57.1 µM]
O=C1CC(Sc2nnnn2C2CCCCC2)C(=O)N1c1ccccc1 (stereo not given),?,10µM*,1%,14%,-3%,-17%
CCOC(=O)c1cnc2c(C)c(Cl)ccc2c1N1CCOCC1,6%,8%,33%,6%,-2%,-5%
CCC1CCC(N2CCN(c3ccc(F)cc3)CC2)CC1 (stereo not given),-6%,45µM*,16%,29%,-38%,-13%
Cc1ccc(Cn2ccn(CC(=O)Nc3ccccc3C(F)(F)F)c(=O)c2=O)cc1,/,-7%[59 µM],33%,1%,-27%,-20%
CCOc1ccc(Cn2c(CNS(=O)(=O)c3ccc(C(C)(C)C)cc3)nc3cccnc32)cc1,/,4%[59 µM],28%[57 µM],7%,-13%,-16%
COc1ccc(/C=C2/SC(=S)N(CC(=O)O)C2=O)cc1OCc1ccc(Cl)cc1,-10%,/,-19%,11%,?,?
COC(=O)c1ccc(C2Nc3ccc(/C(C)=N/NC(=O)C(OC)c4ccccc4)cc3C3C=CCC32)cc1 (stereo not given),-9%,7.1µM*,-21%,13%,56µM*,79µM*
COc1ccc(/C=N/NC(=O)CN2CCCC2)cc1,2%,3%,34%,3%,-4%,-16%
Cc1cc(C)c2c(=O)n(CC(=O)NC3CCCC3)sc2n1,-1%,0.5µM*,8.9µM*,20%,79µM*,2.2µM*
COc1cc(/C=C2\SC(=S)N(NC(=O)c3ccccc3OC)C2=O)ccc1O,/,16µM*,25µM*,18%,20µM*,?
